# NALP1 inh: inhibitors of NALP1 inflammasome in yeast | S. cerevisiae NALP1/ASC/caspase-1 growth, X-gal OD620, 72 h | inhibition, % at 10 µM | 0.61% of 280,000 active | AID 2071; in the data active means inhibition mostly above about 24%, no sharp cut-off; inactive means mostly below about 32%
# TIM10 inh: TIM10 yeast growth inhibition; AID 463195; inhibition, % at 10 µM; S. cerevisiae TIM10 strain growth, BacTiter-Glo luminescence, 24 h; 1.4% of 330,000 active;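 active means inhibition of 40% or more at the single tested concentration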;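 further: wild-type TIM10 isogenic control strain grown at permissive 25 °C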
# tim10-1 inh: inhibits growth of tim10-1 mutant yeast. S. cerevisiae tim10-1 ts strain growth, BacTiter-Glo, 24 h. inhibition, % at 20 µM. 2.2% of 330,000 active. AID 463190;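 active means inhibition of at least 40%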;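 further: mutant grown at 25 °C; 0% = DMSO wells with yeast and 100% = wells holding no yeast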
# tim23-1 inh: inhibits growth of tim23-1 mutant yeast. 1.3% of 330,000 active. S. cerevisiae tim23-1 growth, BacTiter-Glo luminescence, 24 h. inhibition, % at 20 µM;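 active means growth inhibition of the mutant yeast at or above 50%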;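 further: temperature-sensitive mutant grown at 25 °C; plate controls were DMSO-treated mutant yeast for no effect and medium wells lacking yeast for full effect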
# NLRP3 yeast inh: inhibitors of NALP3 inflammasome in yeast | Yeast reconstituted NLRP3/ASC/caspase-1, beta-gal luminescence, 24 h | inhibition, % at 10 µM | 0.39% of 330,000 active | AID 2825;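 active means inhibition of 50% or more; inactive means inhibition below 50%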;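 further: plate controls were induced DMSO wells for no effect and uninduced yeast grown without galactose for full effect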
# tim10-1 conf: tim10-1 yeast growth inhibition, confirmed; shares compounds with tim10-1 inh; S. cerevisiae tim10-1 ts strain growth, BacTiter-Glo, 24 h; inhibition, % at 20 µM; 56% of 7,400 active; AID 463213;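 active means inhibition of yeast growth at or above a set limit in either of two repeat tests at 20 µM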;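 further: tim10-1 mutant grown at permissive 25 °C to find synthetic lethal compounds; 0% = DMSO yeast wells and 100% = medium wells without yeast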
# * = called active by the depositor; / = not tested or not shown. Shown are actives, neighbours in structure and some others; about 4% of the full set was active somewhere.
SMILES,NALP1 inh,TIM10 inh,tim10-1 inh,tim23-1 inh,NLRP3 yeast inh,tim10-1 conf
COc1ccc(CC(=O)NNS(=O)(=O)c2ccc([N+](=O)[O-])cc2)cc1OC,12,-15,11,-6,16,/
Cc1ccccc1C(=O)NCC(C)NC(=O)c1ccccc1C (stereo not given),/,-6,-11,12,9,/
CCOc1cc(/C=N/NC(=O)CSc2nncn2C)ccc1OCc1cccc(C)c1,3,8,9,10,8,/
CC1(C)C[C@H](O)[C@]2(CO)CC[C@]3(C)C(=CCC4[C@@]5(C)CC[C@H](O)C(C)(C)C5CC[C@]43C)[C@@H]2C1 (stereo not given in full),/,-6,-19,-1,41,/
CCN1CCN(CC(=O)c2ccc(OC)cc2)CC1,-3,-4,-15,19,19,/
O=C(CCNS(=O)(=O)c1ccccc1)NNC(=O)c1cccc(Cl)c1,/,-9,-8,-9,1,/
CC(C)OC(=O)c1sc2nc(-c3ccccc3)ccc2c1N,17,-1,34,19,25,/
CC1=C(C(=O)N2CCCCC2)C2(CCC(C)CC2)OC1=O (stereo not given),10,16,14,21,-1,/
Cn1c(=O)c2c(nc(CN3CCN(Cc4ccccc4)CC3)n2Cc2cccc(Cl)c2)n(C)c1=O,/,9,18,17,27,/
Cc1ccc(C)c(CSc2nnc([C@@H](N)C(C)C)o2)c1,11,19,45*,35,6,49*
CCCC(=O)Nc1ccc(C(N)=O)cc1,11,-9,20,7,-5,/
Nc1c(C(=O)NC2CCCC2)sc2nc(-c3cccs3)ccc12,12,30,40*,22,10,32*
CCCc1sc(N)nc1-c1ccc(Cl)cc1,30,18,43*,13,-5,20
COC(=O)c1ccc(N2CCN(CC(=O)c3ccc(-c4ccccc4)cc3)CC2)c([N+](=O)[O-])c1,10,0,9,17,29,/
Cc1ccc(-n2ccnc(SCC(=O)NC3CCCCC3)c2=O)cc1F,/,4,44*,31,5,13
COc1ccc(C(=S)N2CCN(S(=O)(=O)c3ccccc3)CC2)cc1,4,15,46*,42,4,25
CCN(C(=O)CSc1ncccc1C(=O)OC(C)C)c1cccc(C)c1,-10,15,42*,42,14,21
CN(C(=O)c1nn(C)c2c1CSc1ccccc1-2)c1ccc(F)cc1,8,0,35,37,9,/
COC(=O)CNC(=O)CSc1nc2sccc2c(=O)n1-c1ccccc1,-1,10,15,6,12,/
O=C(c1ccc(-c2ccccc2)cc1)N1CCN(c2ncccn2)CC1,32,30,43*,31,31,25
O=C(Nc1ccc(N2CCN(C(=O)c3ccco3)CC2)cc1)c1ccc2c(c1)OCO2,-10,13,11,10,2,/
COCCCN1C(=O)C(=O)/C(=C(/O)c2ccc(OC)cc2)C1c1ccc(O)c(OC)c1 (stereo not given),5,-13,0,-4,4,/
Cc1ccc2sc(N(CCCN(C)C)C(=O)c3ccc(S(=O)(=O)N(C)Cc4ccccc4)cc3)nc2c1C,/,29,54*,12,38,12
OC1CCN(c2ncnc3c2nnn3Cc2c(F)cccc2Cl)CC1,3,15,43*,17,-8,26
Cc1cccc(OCCC(=O)N(C)CC(=O)Nc2cccc3ccccc23)c1,30,17,14,1,-8,/
SMILES,NALP1 inh,TIM10 inh,tim10-1 inh,tim23-1 inh,NLRP3 yeast inh,tim10-1 conf
CCOC(=O)c1c(CSc2ccccc2)n(C)c2ccc(O)c(CN3CCOCC3)c12,-12,21,44*,39,19,16
Cc1ccc(NC(=O)CSc2nnc(-c3cccs3)o2)cc1S(=O)(=O)N(C)C,1,2,14,7,11,/
CCc1ccc(C(=O)NNC(=O)c2ccc(OCC(=O)N3CCOCC3)c(OC)c2)cc1,/,2,-11,-6,20,/
COc1ccc(C(=O)CN(C(=O)c2ccc(Cl)cc2)N2C(=O)C3CCCCC3C2=O)cc1 (stereo not given),20,26,47*,35,4,24
O=C(Nc1ccc2nc3ccccc3nc2c1)c1ccccc1,55,/,/,/,/,/
C/C(=N\NC(=S)NC(C)C)c1ccc(-n2ccnc2)cc1,4,22,43*,34,18,20
